These results are taken from PubChem BioAssay (Tox21).

Values without a mark were called inactive. Inconclusive results are not listed. The source made the active and inactive calls. Unless noted, calls follow the shape of the dose curve; as a rule, active = well fitted curve in the direction sought with a large enough effect in the repeat runs; inconclusive = weak or mixed curves; inactive = no such curve, though single readings can be large; an effect the other way counts as inactive or inconclusive.

Test [1] can be described thus: qHTS assay for small molecules that induce genotoxicity in human embryonic kidney cells expressing luciferase-tagged ATAD5 (AID 651632). Also: nearly all actives have a fitted effect of over 15% in size. The essentials: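 DMSO vehicle served as the control. HEK293T reporter cells, 16 hr at 37C, then 30 min Amplite at room temperature; ATAD5 induction is measured as luciferase activity.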
Background: In qHTS, concentration-response curves come from the screen itself.

Test [2] in a line: qHTS assay for small molecules that induce genotoxicity in human embryonic kidney cells expressing luciferase-tagged ATAD5 - cell viability (AID 651634; calls by dose curve; also: nearly all actives have a fitted effect of over 25% in size). In outline:
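Here HEK293T cells with the ATAD5 luciferase reporter are incubated with test compounds for 15.5 hr, and cytotoxicity is then gauged by measuring protease activity in live cells using fluorescence.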

A short description of test [3]: qHTS assay for small molecule disruptors of the mitochondrial membrane potential - cell viability (AID 720634; calls by dose curve;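 also: human HepG2 liver cancer cells; series mostly up to about 83 µM; nearly all actives have a fitted effect of over 20% in size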). In outline: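 Viability of HepG2 cells is scored from ATP content by luminescence; cells are exposed to compound for 1 hr at 37 C and 5% CO2, then dosed with m-MPI dye before the CellTiter-Glo reagent.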
Test [4] can be described thus: qHTS assay for small molecule disruptors of the mitochondrial membrane potential (AID 720635). Also: potency is read from the fitted curve at half-maximal effect. The essentials: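 HepG2 cells exposed to compound 1 hr at 37C, then Mito-MPS dye 30 min. Ratio read of aggregate (540/590 nm) versus monomer (490/535 nm) fluorescence.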
Test [5] in a line: qHTS assay to test for compound auto fluorescence at 590 nm (red) in HepG2 cells (AID 720674). In outline:
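Seeding: 2,000 HepG2 cells/well, MEM/10% FBS, overnight 37 C. Dosing: compound vs DMSO. Incubation: 1 hr, 37 C, 5% CO2. Read: fluorescence 540 ex/590 em, Rose Bengal sodium as red reference.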

Test [6] can be described thus: qHTS assay to test for compound auto fluorescence at 535 nm (green) in HepG2 cells (AID 720675).
Test [7] can be described thus: qHTS assay to test for compound auto fluorescence at 460 nm (blue) in HEK293 cells (AID 720678). In outline: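 After cell attachment (4-5 hr, 37C), compounds were pinned onto HEK293 monolayers in 10% dialyzed FBS medium. The blue channel (405/460 nm) was read following overnight culture. Equivalency was calculated against triamterene.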
Test [8] can be described thus: qHTS assay to test for compound auto fluorescence at 590 nm (red) in HEK293 cells (AID 720679). In outline: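 Plates of HEK293 cells (10% dialyzed FBS) are treated with 23 nL compound or DMSO vehicle after a 4-5 hr attachment period, incubated overnight at 37C, and read for red fluorescence at 540/590nm.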
Test [9] can be described thus: qHTS assay to test for compound auto fluorescence at 535 nm (green) in HEK293 cells (AID 720680).
Test [10] can be described thus: qHTS assay to test for compound auto fluorescence at 460 nm (blue) in HEK293 cell free culture (AID 720681). The essentials: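 Compounds were added to cell-free DMEM with 10% FBS and fluorescence read directly. The blue channel used 405 nm excitation and 460 nm emission, with triamterene as the reference fluorophore.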
Test [11] is described as follows: qHTS assay to test for compound auto fluorescence at 535 nm (green) in HEK293 cell free culture (AID 720682). In outline: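 Green-label autofluorescence (485 nm excitation, 535 nm emission) measured on compound added to cell-free culture medium (DMEM, 10% FBS). Output is expressed relative to fluorescein.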
A short description of test [12]: qHTS assay to test for compound auto fluorescence at 590 nm (red) in HEK293 cell free culture (AID 720683). The essentials:
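Cell-free wells of DMEM with 10% FBS received compound, and intrinsic fluorescence was read at excitation/emission 540/590 nm. Values expressed as equivalence to Rose Bengal sodium.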

Test [13] can be described thus: qHTS assay to test for compound auto fluorescence at 590 nm (red) in HepG2 cell free culture (AID 720684). The essentials:
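Auto fluorescence equivalency versus Rose Bengal sodium, red channel Ex/Em 540/590 nm; compounds in cell-free MEM/10% FBS; DMSO vehicle control.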

Test [14] can be described thus: qHTS assay to test for compound auto fluorescence at 460 nm (blue) in HepG2 cell free culture (AID 720685). In outline: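 Cell-free plates of MEM plus 10% FBS received 23 nL compound or DMSO vehicle; blue-channel (405/460 nm) intensity scored against triamterene as reference fluorophore.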
Test [15] can be described thus: qHTS assay to test for compound auto fluorescence at 535 nm (green) in HepG2 cell free culture (AID 720686).
A short description of test [16]: qHTS assay to test for compound auto fluorescence at 460 nm (blue) in HepG2 cells (AID 720687). The essentials: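 HepG2 cells in MEM with 10% FBS, attached overnight at 37 C, were exposed to compound or DMSO for 1 hr at 37 C, 5% CO2. Blue fluorescence was read at 405/460 nm, with triamterene as reference fluorophore.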
Test [17] concerns the target Glucocorticoid receptor (Homo sapiens) (UniProt P04150). The experiment in a line: qHTS assay to identify small molecule agonists of the glucocorticoid receptor (GR) signaling pathway (AID 720691; active = well fitted activation curve with a large enough effect in the signal ratio in the repeat runs, not every such curve was filed as active; the % refers to the signal ratio; also: potency is read from the fitted curve at half-maximal effect). In outline: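 Compounds in DMSO, alongside positive controls, were added to GR-bla HeLa reporter cells and incubated 18 h at 37 C; GRE-driven beta-lactamase was detected by fluorescence after 2 h with FRET substrate at room temperature.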

Test [18] has the same target. The test can be described thus: qHTS assay to identify small molecule antagonists of the glucocorticoid receptor (GR) signaling pathway (AID 720692; active = well fitted inhibition curve with a large enough effect in the signal ratio in the repeat runs, not every such curve was filed as active; the % refers to the signal ratio). The essentials:
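In a 1536-well cell format, compounds were added 4 h after seeding GR-bla HeLa cells, together with dexamethasone at 5 nM final; reporter activity was measured by FRET-substrate fluorescence following 18 h at 37 C.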
% is scaled to controls: 0 for no effect and ±100 for the full control effect.

Chain of Glucocorticoid receptor (Homo sapiens) (P04150 whole entry, looked up): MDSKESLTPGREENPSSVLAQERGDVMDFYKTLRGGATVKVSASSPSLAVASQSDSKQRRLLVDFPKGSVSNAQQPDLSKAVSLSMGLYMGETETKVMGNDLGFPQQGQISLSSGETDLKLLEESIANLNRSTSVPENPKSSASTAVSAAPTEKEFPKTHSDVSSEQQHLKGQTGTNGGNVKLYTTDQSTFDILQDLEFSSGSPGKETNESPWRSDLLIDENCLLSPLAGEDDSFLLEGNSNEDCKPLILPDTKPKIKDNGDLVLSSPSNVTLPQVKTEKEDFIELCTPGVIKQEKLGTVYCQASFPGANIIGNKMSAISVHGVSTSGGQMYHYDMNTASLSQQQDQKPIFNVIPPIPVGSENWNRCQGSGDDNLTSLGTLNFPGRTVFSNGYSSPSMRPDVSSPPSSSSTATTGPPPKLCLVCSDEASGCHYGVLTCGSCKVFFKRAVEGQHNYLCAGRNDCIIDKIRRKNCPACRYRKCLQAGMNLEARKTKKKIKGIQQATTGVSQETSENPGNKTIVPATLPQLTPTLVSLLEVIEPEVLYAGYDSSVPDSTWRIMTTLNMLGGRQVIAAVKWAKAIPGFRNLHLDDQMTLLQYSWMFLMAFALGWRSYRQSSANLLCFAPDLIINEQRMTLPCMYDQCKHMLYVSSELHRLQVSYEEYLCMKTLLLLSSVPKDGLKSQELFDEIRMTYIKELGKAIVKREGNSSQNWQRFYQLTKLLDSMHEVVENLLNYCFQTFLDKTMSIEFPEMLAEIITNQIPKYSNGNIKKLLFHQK

With `CC(C)(C)CC(C)(C)N`, the Potency result in test [1], in test [2], in test [3], in [4], in test [7] and in test [10] was “inactive” in each case. The Potency result in test [14], in [16], in test [17] and in test [18] was “inactive” throughout. The compound was classed as inactive in [5], in test [6], in [8], in [9], in test [11] and in test [12]. Also, the outcome in test [13] and in test [15] was inactive.

For `CC(=O)c1ccc(C)cc1`, the Potency entry in [1], in test [2], in test [3], in test [7], in test [10] and in [14] was “inactive” throughout. The Potency result in [16] and in test [17] was “inactive” throughout. Also, the compound was called inactive in test [5], in [6], in [8], in test [9], in test [11] and in test [12]. Also, the call in [13] and in [15] was inactive.

For `C(=C(c1ccccc1)c1ccccc1)c1ccccc1`, the Potency entry in test [1], in [2], in test [3], in test [7], in [10] and in [14] was “inactive” each time. In addition, the Potency result in test [16], in test [17] and in [18] was “inactive” in each case. For the same compound, the Potency in test [4] was 30.6 µM (active). Moreover, the call in test [5], in test [6], in test [8], in test [9], in test [11] and in [12] was inactive. Besides, the outcome in [13] and in test [15] was inactive.

Turning to `CC1(C)SC(C)(C)SC(C)(C)S1`, the Potency entry in [1], in test [2], in test [3], in test [4], in [7] and in test [10] was “inactive” throughout. For the same compound, the Potency entry in test [14] and in test [16] was “inactive” throughout. The outcome in test [5], in test [6], in test [8], in test [9], in test [11] and in test [12] was inactive. Moreover, the result in test [13] and in test [15] was inactive.

On to `C[C@H](O)C(=O)Nc1c(I)c(C(=O)NC(CO)CO)c(I)c(C(=O)NC(CO)CO)c1I`, for which the Potency result in test [1], in test [2] and in [3] was “inactive” throughout. Besides, the fluorescence, relative to Rose Bengal in test [5] is 0.0368% [at 18.6 µM]. Further, the results for the fluorescence, % of fluorescein control in [6] and in test [15] were 0.0325% [at 18.6 µM] and -0.0219% [at 18.6 µM], respectively. Further, the fluorescence, % of triamterene in [7] is -0.0154% [at 18.6 µM]. Further, the fluorescence, % of fluorescent control in test [8] was 0.0561% [at 18.6 µM]; in test [10], -0.108% [at 18.6 µM]; in [12], 0.0628% [at 18.6 µM]; in test [14] it was -0.0806% [at 18.6 µM]; in test [16], -0.0019% [at 18.6 µM]. In addition, the fluorescence, % of fluorescein in [9] is -0.048% [at 18.6 µM]. Besides, the activity change in test [11] was 0.0506% [at 18.6 µM]. Further, in test [13], the fluorescence, % of Rose Bengal was 0.0851% [at 18.6 µM]. Further, in test [17], the Potency is 6.44 µM (active).

In the case of `O=C(O)c1ccccc1-c1ccc(C(F)(F)F)cc1`, the Potency entry in test [1], in [2], in [3], in [7], in test [10] and in test [14] was “inactive” in each case. The Potency result in test [16], in [17] and in test [18] was “inactive” each time. The compound was classed as inactive in test [5], in test [6], in [8], in test [9], in [11] and in test [12]. The outcome in test [13] and in [15] was inactive.

Turning to `CCCCCOC(=O)Nc1nc(=O)n([C@@H]2O[C@H](C)[C@@H](O)[C@H]2O)cc1F`, the Potency entry in [1], in [2], in [3], in [7], in test [10] and in test [14] was “inactive” each time. The Potency result in [16] is “inactive”. The compound was classed as inactive in [5], in test [6], in test [8], in [9], in test [11] and in [12]. The result in test [13] and in [15] was inactive.

In the case of `CC(C)CCCCCCN`, the Potency result in [1], in test [2], in [3], in test [4], in test [7] and in test [10] was “inactive” throughout. Also, the Potency entry in test [14], in test [16], in [17] and in [18] was “inactive” throughout. Also, the compound was called inactive in test [5], in [6], in test [8], in test [9], in test [11] and in [12]. The result in test [13] and in test [15] was inactive.

In the case of `CCCCC=O`, the Potency entry in test [1], in test [2], in test [3], in test [4], in test [7] and in [10] was “inactive” in each case. Moreover, the Potency result in test [14], in test [16], in test [17] and in test [18] was “inactive” throughout. Moreover, the compound was called inactive in test [5], in [6], in [8], in test [9], in [11] and in test [12]. Moreover, the call in test [13] and in test [15] was inactive.

Regarding `C1C2OC2C2C1C1CC2C2OC12` (centres undefined), the Potency entry in test [1], in test [2], in test [3], in test [4], in [7] and in test [10] was “inactive” each time. In addition, the Potency entry in [14], in [16] and in [17] was “inactive” each time. Moreover, the compound was called inactive in test [5], in [6], in test [8], in [9], in test [11] and in test [12]. Also, the outcome in test [13] and in test [15] was inactive.
